In PubChem BioAssay:

assay: JC-1 mitochondrial signal, unstimulated myeloma cells – cell-based, JC-1 fluorescence, RPMI8226, 24 h, 100 nL compound, profiling panel (AID 1169); details: JC-1 mitochondrial potential fluorescence, higher = more signal; note: test concentration not given here

First: O=C1N(Cc2ccccc2)c2ccccc2C[C@@]12COC(c1ccc(OCCCO)cc1)=N2
Second: C=CC[C@@]12N=C(c3ccc(OCCCO)cc3)O[C@@H]1c1ccccc1N(CCC)C2=O
The z-score of the first is higher: -0.907 for the first, -1.22 for the second.

Compared with `COc1ccc([Si](C)(C)[C@H]2[C@H](CC(=O)N3Cc4ccccc4C[C@H]3CO)O[C@@]3(C(=O)N(c4ccccc4)c4ccccc43)[C@@H]2C)cc1`, `COc1ccc([Si](C)(C)[C@H]2[C@H](CC(=O)N3Cc4ccccc4C[C@H]3CO)O[C@@]3(C(=O)N(C)c4c(Br)cc(C)cc43)[C@@H]2C)cc1` is lower in z-score: -1.1 for the first, -1.12 for the second.

Going from `C=C(COC)/C(=C/C[C@@H](OC(C)=O)c1ccccc1OCCO)c1cnc2ccccc2c1` to `C=C(CCCC)/C(=C/C[C@H](OC(C)=O)c1cccc(OCCO)c1)c1cnc2ccccc2c1`, the z-score falls from 0.328 to -0.205.

Compared with `O=C(NCc1ccccc1)[C@@H]1c2ccccc2C(=O)N(Cc2cc(C(F)(F)F)cc(C(F)(F)F)c2)[C@H]1c1ccc(CO)cc1`, `O=C1c2ccccc2[C@@]2(Cc3ccccc3N(Cc3ccccc3)C2=O)[C@H](c2ccc(CO)cc2)N1Cc1ccccc1Cl` is lower in z-score: -0.586 for the first, -0.972 for the second.

Compared with `COCCOC(=O)N1C(=O)[C@@]2(c3cc(C#CCNC(N)=O)ccc31)[C@H](C(=O)Nc1nc3ccccc3s1)[C@H]1C(=O)O[C@H](c3ccccc3)[C@H](c3ccccc3)N1[C@@H]2c1ccccc1OCCO`, `COC(=O)C(CC#Cc1ccc2c(c1)[C@]1(C(=O)N2)[C@H](C(=O)N2CCc3cc(OC)c(OC)cc3C2)[C@H]2C(=O)O[C@H](c3ccccc3)[C@H](c3ccccc3)N2[C@@H]1c1ccccc1OCCO)C(=O)OC` is higher in z-score: -0.981 for the first, -0.839 for the second.

Compared with `CC=CC(O)C1C=CC2C(=O)NC(=O)C2N1Nc1ccc(Cl)cc1Cl` (stereo not drawn), `COC(=O)C1(Cc2ccccc2)C=C2C(=C(C)C(=O)C2C)CN1` (stereo not drawn) is lower in z-score: 0.501 for the first, 0.151 for the second.

Going from `CCCCN1CC=CC23O[C@@H]4/C=C\CCCOC(=O)C4[C@H]2C(=O)N(C(CO)C(C)C)[C@@H]3C1=O` (stereo partly drawn) to `CC(C)(C)N1CC=CC23O[C@@H]4/C=C\CCCOC(=O)C4[C@H]2C(=O)N(CCCCCO)[C@@H]3C1=O` (stereo partly drawn), the z-score rises from -0.4 to 0.116.

Compared with `C=C(CCCC)/C(=C/C[C@H](OC(=O)c1ccncc1)c1ccccc1OCCO)c1cc(C(=O)OC)ccc1OC`, `C=C(CCCC)C(=O)CC[C@@H](OC(=O)c1ccccc1-c1ccccc1C(=O)O)c1ccccc1OCCO` is lower in z-score: -0.262 for the first, -0.67 for the second.

Compared with `COc1ccc(C(=O)Nc2ccc(CN3C(=O)[C@@]4(O[C@@H](CCn5cc(CCO)nn5)[C@H]([Si](C)(C)c5ccc(OC)cc5)[C@H]4C)c4ccccc43)cc2)cc1`, `COc1ccc([Si](C)(C)[C@@H]2[C@@H](CC(=O)N(CCO)Cc3ccccc3)O[C@]3(C(=O)N(Cc4ccc(I)cc4)c4ccccc43)[C@H]2C)cc1` is lower in z-score: -0.913 for the first, -1.2 for the second.

First: C#CCN1[C@@H](Cc2ccccc2)C(=O)O[C@H](Cc2ccccc2)[C@@H]1/C=C/C1CC1
Second: O=C1C=C(c2ccccc2)C(=O)C2=C1CC([C@H]1Oc3ccccc3S(=O)(=O)N3CCC[C@@H]13)=CC2
The z-score of the first is higher: -0.812 for the first, -1.16 for the second.

Compared with `COC(=O)[C@@]1(Cc2ccccc2)[C@H]2c3cc(C(=O)N4CCCC4)n(Cc4ccc(OC)c(OC)c4)c3C[C@H]2CN1C(=O)c1ccccc1`, `COc1ccc([Si](C)(C)[C@@H]2[C@@H](CC(=O)N3CCC[C@H]3CO)O[C@]3(C(=O)N(Cc4cccc(N5CCCCC5=O)c4)c4ccccc43)[C@H]2C)cc1` is lower in z-score: -0.73 for the first, -1.12 for the second.

First: CC[C@@H]1C=C(C(=O)O)[C@H](c2ccc(OC)cc2)N1S(=O)(=O)c1ccc(C)cc1
Second: CCOC(=O)C[C@H]1[C@H](OC(=O)Cc2ccc3c(c2)OCO3)[C@@H](NC(=O)c2ccc3ccccc3n2)c2cc(OCCCO)ccc2N1C(=O)Cc1ccc(OC)cc1
The z-score of the first is lower: -0.168 for the first, 0.167 for the second.

First: O=C1[C@H]2C=C(I)[C@H](C[C@@H]2OCCCCCCO)[C@@]12CO2
Second: C=CCOC(=O)[C@@H]1[C@H]2C(=O)O[C@H](c3ccccc3)[C@H](c3ccccc3)N2[C@H](c2ccc(OCCOC(=O)[C@H]3C[C@H]4C(=O)NCC(=O)N4[C@H]3c3cccc(OCCO)c3)cc2)[C@@]12C(=O)Nc1ccc(I)cc12
The z-score of the first is higher: -0.264 for the first, -0.632 for the second.

First: O=C(NC1CC1)[C@@H]1c2ccccc2C(=O)N(CC23CC4CC(CC(C4)C2)C3)[C@H]1c1ccc(CO)cc1
Second: C=CCOC(=O)[C@@H]1[C@H]2C(=O)O[C@H](c3ccccc3)[C@H](c3ccccc3)N2[C@H](c2ccc(OCCOC(=O)[C@H]3C[C@H]4C(=O)N[C@@H](CCCCN(C)C)C(=O)N4[C@H]3c3ccc(O)cc3)cc2)[C@@]12C(=O)Nc1ccc(I)cc12
The z-score of the first is higher: 0.555 for the first, -0.35 for the second.
